# Bioassay records (PubChem)
# HepG2 tox = qHTS for Inhibitors of TGF-b: Cytotox Counterscreen; Potency, µM (doses to about 46.1 µM), inactives show at the top dose activity change, negative = cytotoxicity, usual class: cytotoxic; HepG2 CAGA-GFP viability, ATP luminescence, 18 h; 410,000 compounds, 0.76% hits; note: potency is the fitted concentration of half-maximal effect
#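 HepG2 CAGA-GFP cells (1000/well, DMEM with 1% FBS) received compound, then TGF-beta at 500 pg/mL final, and were incubated 18 hours at 37 degrees C. Viability was read by CellTiter-Glo luminescence. Media-only wells were set as complete cell-killing and DMSO as no toxicity.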
# TDP1 inh = qHTS Assay for Inhibitors of Tyrosyl-DNA Phosphodiesterase (TDP1); Tyrosyl-DNA phosphodiesterase 1 (Homo sapiens), Q9NUW8; recombinant TDP1, AlphaScreen DNA substrate cleavage; Potency, µM (top dose mostly 130 µM), without a hit: at the highest dose activity change, negative = inhibition, actives largely listed as inhibitors; 350,000 compounds, 0.28% hits; AID 485290, 2010; note: potency is the fitted concentration of half-maximal effect; % is set by controls: 0 for no effect and ±100 for the full control effect; nearly all actives have a fitted effect of over 40% in size
# Target sequence (Q9NUW8 whole entry, looked up): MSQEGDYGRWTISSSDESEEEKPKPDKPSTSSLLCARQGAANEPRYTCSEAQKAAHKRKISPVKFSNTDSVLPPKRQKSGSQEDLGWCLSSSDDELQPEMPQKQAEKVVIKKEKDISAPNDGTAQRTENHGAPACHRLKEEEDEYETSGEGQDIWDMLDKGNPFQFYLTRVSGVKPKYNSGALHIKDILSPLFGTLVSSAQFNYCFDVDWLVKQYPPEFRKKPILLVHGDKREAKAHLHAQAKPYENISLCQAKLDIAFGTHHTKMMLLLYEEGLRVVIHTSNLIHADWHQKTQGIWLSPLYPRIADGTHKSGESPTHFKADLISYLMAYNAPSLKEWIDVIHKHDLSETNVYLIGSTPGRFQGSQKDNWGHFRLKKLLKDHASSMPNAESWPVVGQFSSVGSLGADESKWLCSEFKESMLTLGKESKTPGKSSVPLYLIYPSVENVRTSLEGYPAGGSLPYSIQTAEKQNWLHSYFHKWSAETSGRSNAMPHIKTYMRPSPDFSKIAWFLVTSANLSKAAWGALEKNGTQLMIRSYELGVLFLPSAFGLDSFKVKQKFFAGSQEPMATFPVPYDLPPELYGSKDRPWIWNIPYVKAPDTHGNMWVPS
#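 Recombinant human Tdp1 (E. coli-expressed, 1 nM final) preincubated with compounds 15 min at room temperature, then 5'-biotin/3'-phosphotyrosine-FITC DNA substrate (15 nM final) added for 5 min. AlphaScreen beads (10 ug/ml final) added 10 min; cleavage lowers signal.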
# TGFb SMAD3 inh = qHTS for Inhibitors of TGF-b. HepG2 CAGA-GFP TGF-b/SMAD3 reporter, GFP fluorescence, 18 h; TGF-beta stimulated, 500 pg/mL final. Potency, µM (series often up to 46.1 µM), without a hit: top-dose activity, negative = inhibition, actives largely listed as inhibitors. 410,000 compounds, 1.2% hits. AID 588855, 2011; note: potency is the fitted concentration of half-maximal effect; % is set by controls: 0 for no effect and ±100 for the full control effect; nearly all actives have a fitted effect of over 65% in size
#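 TGF-beta reporter screen: HEPG2 CAGA-GFP, 1% FBS, 500 pg/mL TGF-beta final, 18 h; per-cell GFP summed per well; curves fitted and categorized by class.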
# DT40 TDP1 no CPT = qHTS for Inhibitors of human tyrosyl-DNA phosphodiesterase 1 (TDP1): qHTS in cells in absence of CPT | DT40 Tdp1-/- hTDP1 cells, no CPT, ATP luminescence, 48 h | Potency, µM (titrated, usually from 46.2 µM), for the others: at the top dose activity change, negative = growth inhibition, usual class: inhibitors | 420,000 compounds, 15% hits; note: potency is the fitted concentration of half-maximal effect; % is set by controls: 0 for no effect and ±100 for the full control effect; nearly all actives have a fitted effect of over 55% in size
#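 Readout: luminescence from CellTiter-Glo after 30 min in the dark at RT. Cells: DT40 Tdp1-/- with stable hTDP1, 400/well. Exposure: compounds alone, ≥48 hr, 37 °C.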
# IL1B secr inh = qHTS for Inhibitors of Inflammasome Signaling: IL-1-beta AlphaLISA Primary Screen; AID 743279, 2014; THP-1 LPS/ATP IL-1B secretion, AlphaLISA, 16 h; stronger effect = lower value; 360,000 compounds, 4.7% hits; activity change, % at 57.5 µM; in the data active = activity change below about -50%; inconclusive = mostly about -30% to -49%; note: % is set by controls: 0 for no effect and ±100 for the full control effect
#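 Secreted IL-1B measured by AlphaLISA bead assay after 16 h compound exposure of THP-1 cells; compounds (final up to 57.5 uM) added 1 h before LPS (250 ng/mL) and ATP (1.25 mM) stimulation; lower signal means less secretion.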
# TDP1 cell CPT = qHTS for Inhibitors of human tyrosyl-DNA phosphodiesterase 1 (TDP1): qHTS in cells in presence of CPT. chicken DT40 Tdp1-/-;hTDP1 cells + 20 nM CPT, ATP luminescence, 48 h. 420,000 compounds, 12% hits. Potency, µM (series often up to 46.2 µM), for the others: at the highest dose activity change, negative = growth inhibition, hits mostly inhibitors. AID 686979, 2013; note: potency is the fitted concentration of half-maximal effect; % is set by controls: 0 for no effect and ±100 for the full control effect; nearly all actives have a fitted effect of over 55% in size
#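 Chicken DT40 Tdp1-/- cells complemented with human TDP1, 400 cells/well, exposed to compounds plus 20 nM camptothecin for at least 48 h at 37 C; viability read as ATP content by CellTiter-Glo luminescence.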
# * = called active by the depositor; ? = inconclusive; . = not tested or not shown; ! = not confirmed by another sample; [ ] = remark or other dose. This is a sample that favours compounds with a hit; in the whole collection about 19% have one here. Unless noted, calls come from the whole dose curve; as a rule, active = well fitted curve in the direction sought with a large enough effect; inconclusive = small, poorly fitted or top-dose-only effect, or another doubt; inactive = no such curve, though single readings can be large; an effect the other way counts as inactive or inconclusive.
SMILES,HepG2 tox,TDP1 inh,TGFb SMAD3 inh,DT40 TDP1 no CPT,IL1B secr inh,TDP1 cell CPT
COCCCNC(=O)c1cc2c(-c3cccc(OC)c3)nn(C)c2s1,-9%,5%,-15%,?,-2,?
O=C(CSc1n[nH]c(-c2ccccn2)n1)Nc1ccccc1F,-47%,.,-29%,2.9µM*,54,4.1µM*
CCc1ccccc1Nc1nn2c(=O)c3ccc(C(=O)NC4CCC(C)CC4)cc3nc2s1 (centres undefined),-34%,3%,-10%,16µM*,.,?
CC12CCC(=O)N1C(C(=O)Nc1nc3ccc(S(C)(=O)=O)cc3s1)CS2 (centres undefined),5%,1%,-1%,21%,-1,-1%
COc1ccccc1Nc1nc(Cl)c(C=O)s1,2%,-3%,-4%,?,-53*,?
CCOC(=O)c1sc(NC(=O)C2CC=CCC2C(=O)O)nc1C (centres undefined),5%,22µM*,1%,3%,8,3%
CCOC(=O)n1c(=O)[nH]c2ccc(Br)cc21,0%,0%,-10%,18µM*,0,0%
Cc1cc(C)n(-c2nc3ccccc3nc2Nc2cccc(C(=O)NCCc3ccccc3)c2)n1,2%,-2%,20%,?,.,-22%
O=C(C[C@H]1C[C@H](C(=O)N2CCCCC2)[C@@]2(CCc3ccccc3)c3[nH]c4cc(-c5ccco5)ccc4c3CCN2C1=O)NCCC1=CCCCC1,2%,3%[56.1 µM],-24%,18µM*,-13,?
C#CCCCO/N=C1/[C@H]2O[C@@H]2[C@@H](O)[C@H]2[C@H]1CCn1c(=O)n(Cc3cc4c(cc3Cl)OCO4)c(=O)n12,.,8%[21 µM],.,.,.,.
CCn1cc(C(=O)N2CCN(c3cccc(Cl)c3)CC2)c(=O)c2cc(S(=O)(=O)N3CCOCC3)ccc21,-11%,2%,-33%,-18%,.,12%
Cn1c(SCC(=O)NC2CCS(=O)(=O)C2)nc2ccccc21 (centres undefined),3%,1%,-3%,-25%,?,-17%
CCOc1ccc(-c2nc(CSCC(=O)NC3CCN(Cc4ccccc4)CC3)c(C)o2)cc1,-40%,.,?,?,-21,23µM*
CC(=O)c1ccc(NC(=S)N2CCCC(C(F)(F)F)C2)cc1 (centres undefined),2%,0%,5%,-5%,8,7%
Cc1cc(C)cc(OCCCn2c(CCNC(=O)C3CCCCC3)nc3ccccc32)c1,-34%,8%,?,15µM*,.,12µM*
Cc1nc(Nc2nc(-c3ccccc3)cc(=O)[nH]2)nc2ccccc12,-38%,.,?,16µM*,-65*,21µM*
Cc1cc2c(cc1NC(=O)c1ccccc1Cl)n(C)c(=O)c(=O)n2C,-6%,-3%,-36%,-14%,.,-20%
CC1(C)CC(=O)C2=C(C1)NC(=O)CC2c1cc(F)ccc1F (centres undefined),-8%,3%,5%,-14%,6,-15%
O=C(Nc1cccnc1)c1ccc([N+](=O)[O-])o1,-83%,.,?,15µM*,-92*,9.2µM*
COc1ccc(CN2CCCC(c3nc(-c4ccncc4)ncc3-c3ccccc3C)C2)c(OC)c1 (centres undefined),.,.,.,?,.,2.6µM*
CCOc1ccccc1NC(=O)CN(c1cc(C)cc(C)c1)S(=O)(=O)c1c(C)noc1C,-27%,5%,-19%,-20%,2,-3%
Cc1ccc(CNC(=O)Nc2cn(CC(C)C)c(=O)c3ccccc23)cc1,-1%,-1%,5%,?,.,-20%
CCn1cc2nc(SCC(=O)Nc3ccc(F)cc3F)n(Cc3ccccc3)c(=O)c2n1,-10%,1%,-28%,?,-9,23µM*
O=C(/C=C/c1ccc(F)cc1)c1ccc(N2CCOCC2)cc1,-15%,3%,4%,?,-59*,21µM*
CC(=NO)c1ccc2c(c1)Cc1cc([N+](=O)[O-])ccc1-2,-13%,.,?,13µM*,-9,?
SMILES,HepG2 tox,TDP1 inh,TGFb SMAD3 inh,DT40 TDP1 no CPT,IL1B secr inh,TDP1 cell CPT
COc1ccc(NC(=O)COc2ccc(/C=C/c3cc[n+](C)cc3)cc2OC)cc1,-20%,.,-14%,23µM*,-54*,?
NC(=O)c1nsc(C(=O)N(c2cccc(F)c2)C(C(=O)NCC2CCCO2)c2c[nH]c3ccccc23)c1N (centres undefined),0%,9%,-13%,-11%,-68*,4%
CS(=O)(=O)N(CC(=O)NCCSCc1ccccc1)c1ccccc1Br,-12%,2%,-10%,?,0,?
COc1ccc(Oc2ccc(N/C=C/C(=O)C(C)(C)C)cc2)cc1,-12%,5%,-27%,-18%,-14,-18%
Cc1ccc(NC(=O)CN(C)C(=O)Cn2ncc(Cl)c(Cl)c2=O)cc1,-13%,3%,?,2.6µM*,-105*,3.3µM*
NC(N)=N/N=C/c1cccc(Cl)c1Cl,-20%,4%,-16%,?,-101*,?
C[C@@H]1CN([C@H](C)CO)C(=O)Cc2cc(NS(=O)(=O)c3ccc(F)cc3)ccc2O[C@H]1CN(C)Cc1ccc(C(=O)O)cc1,0%,1%,-3%,-29%,24,-24%
CCOC(=O)NC(=O)CSc1nc2ccc([N+](=O)[O-])cc2[nH]1,-2%,5%,12%,0%,0,5%
Cc1ccc(/C=C/C(=O)Nc2ccc([N+](=O)[O-])cc2)o1,-7%,-1%,?,?,-10,?
COc1cccc(CN(C)C(=O)c2ccc(NC(=O)CC3SC(N4CCCC4)=NC3=O)cc2)c1OC (centres undefined),3%,-7%[0.505 µM],1%,?,13,-14%
O=C(c1cccc(F)c1)N1CCN(c2cc(N3CCCCC3)c(F)cc2[N+](=O)[O-])CC1,-28%,9%,15%,18µM*,-74*,18µM*
